Experimental data reported in PubChem BioAssay (NCI).
The panel holds about 83,000 compounds, 20% with a hit somewhere; the sample as a whole holds those more often.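 Results are percent growth after 48 hours of single-concentration exposure. 100 means growth as in untreated cells, lower positive values show inhibition; negative values down to -100 show cell death.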 Activity calls are given as the source filed them. The calls were made as follows: active = growth percent below 10; inactive = the rest.

system: CCRF-CEM leukemia; assay: NCI-60 one-dose screen, 48 h (100 = growth as untreated, 0 = no growth, -100 = all killed); settings: 10 µM unless noted

SMILES	growth
O=C(Nc1ccc(-n2ccc3c(NC(=O)c4ccccc4)ncnc32)cc1)c1ccc(Cl)c(C(F)(F)F)c1	7.36% (active)
CC12CCC3C(CCC4CC(O)CCC43C)C1C/C(=C/O)C(=O)O2 (centres undefined)	92.6% (inactive)
O=C1/C(=C/c2cccc3cnccc23)Cc2cc(F)ccc21	110% (inactive)
CCc1c(C)c2cc(-n3c(-c4ccc(OC)cc4)csc3=N)c(O)c(C)c2oc1=O	7.21% (active)
O=C(NCCNc1nccc(-c2c(-c3cccc(O)c3)nc3sccn23)n1)c1ccccc1O	18.9% (inactive)
NC(CCCC(N)C(=O)c1ccccc1)C(=O)O (centres undefined)	111% (inactive)
COc1ccc(-c2nnc(SCC(=O)N3CCN(c4cc5c(cc4F)c(=O)c(C(=O)O)cn5C4CC4)CC3)o2)cc1OC	82.6% (inactive)
CC(C)(C)C(=O)/C=c1/[nH]c(=O)/c(=C/c2ccccc2O)s1	57.8% (inactive)
O=C1c2ccccc2OC=C(c2ccccc2)N1CCCCN1CCCCC1	43.9% (inactive)
CNCCCOc1c(Br)cc(CCNC(=O)/C(Cc2cc(Br)c(OC)c(Br)c2)=N/O)cc1Br	-9.15% (active)
COc1ccc(-c2nnc(SCC(=O)Nc3ccc(C(=O)/C=C/c4ccc(OC)c(OC)c4)cc3)o2)cc1	77.7% (inactive)
COc1cc(-c2nc(SCC(=O)Nc3ccc(C(C)=O)cc3)[nH]c(=O)c2C#N)cc(OC)c1OC	-11.9% (active)
O=C1OC(N(Cc2ccc(Cl)cc2)c2ccccc2)c2ccccc21 (centres undefined)	92.2% (inactive)
O=C(NNC(=O)c1ccc([N+](=O)[O-])cc1)c1ccc([N+](=O)[O-])cc1	91.6% (inactive)
CCOC(=O)C1=C(N)Oc2cc(OC)ccc2C1c1ccc(F)c(F)c1 (centres undefined)	20.4% (inactive)
Cc1c(Cl)ccc2c(C(=O)Cl)cc(-c3ccccc3)nc12	88.1% (inactive)
CCCCCCCCCCCCCCCC(=O)NS(=O)(=O)OC[C@H]1O[C@@H](n2cnc3c(N)ncnc32)[C@H](O)[C@@H]1O	5.11% (active)
COc1ccc(-c2nnc(NC(=O)CN3CCN(c4cc5c(cc4F)c(=O)c(C(=O)O)cn5C4CC4)CC3)s2)cc1OC	98.9% (inactive)
O=S(=O)(CCN1CCOCC1)Nc1cc(-c2ccc3ncnc(Nc4ccc(F)c(Cl)c4)c3c2)cnc1Cl	14.5% (inactive)

SMILES	growth
C[C@]12O[C@H]1[C@H](O)c1c(cc(O)c3c1C(=O)c1cccc(O)c1-3)C2=O	92% (inactive)
COc1ccc(OCC(O)CN2CCN(c3ccc(Cl)cc3)CC2)cc1 (centres undefined)	113% (inactive)
COc1ccc2c(c1)O/C(=C/c1ccc(OCC(=O)Nc3ccc(S(N)(=O)=O)cc3)cc1)C2=O	94.6% (inactive)
O=C1COc2ccccc2C(=O)N1CCCCN1CCCCC1	69.4% (inactive)
CCn1c(SCC(=O)c2ccc(Br)cc2)nnc1-c1cc2c([nH]c3ccccc32)c(-c2cccc(O)c2)n1	78.5% (inactive)
CC(C)CNCC(O)COc1ccc(C(C)(C)c2ccc(OCC(O)CNCC(C)C)cc2)cc1 (centres undefined)	0.812% (active)
CC[C@H]1[C@@H]2C=C[C@@H]3[C@H]4C/C=C\C(=O)NCCC[C@@H]5NC(=O)/C(=C(O)/C=C/[C@@H]4C[C@@H]3[C@H]2C[C@H]1C)C5=O	-17% (active)
Cc1cc(-c2ccccc2)nc2ccccc12	84.9% (inactive)
CCn1c(SC)nnc1-c1cc2c([nH]c3ccccc32)c(-c2cccc(O)c2)n1	18.4% (inactive)
O=C(O)c1ccc(-c2nn(-c3ccc(C(=O)O)cc3)cc2/C=N/Nc2c(F)c(F)cc(F)c2F)cc1	97.9% (inactive)
CCN(CC)CCNCC(O)Cc1ccc(OC)cc1 (centres undefined)	83.9% (inactive)
Nc1ncnc2c1ncn2C1OC(COC(c2ccccc2)(c2ccccc2)c2ccccc2)C(O)C1O (centres undefined)	46.1% (inactive)
O=C(Nc1cccc(-n2ccc3c(NC(=O)c4ccccc4)nccc32)c1)c1cc(N2CCOCC2)cc(C(F)(F)F)c1	13.5% (inactive)
Nn1c(CN2CCN(c3cc4c(cc3F)c(=O)c(C(=O)O)cn4C3CC3)CC2)n[nH]c1=S	98.8% (inactive)
CCOC(=O)c1[nH]c(-c2ccc(Cl)cc2)cc1-c1cccnc1	9.2% (active)
O=c1c2ccccc2[nH]n1Cc1ccc2c(c1)OCO2	96.2% (inactive)
Cc1ncc(CO)c(C(=O)O)c1O	121% (inactive)
CCN(CC)CCN1C(=O)c2c(c3c4ccccc4[nH]c3c3[nH]c4ccccc4c23)C1=O	78.8% (inactive)
C=CCn1c(SCC(=O)Nc2ccc(C(=O)/C=C/c3cc(OC)c(OC)c(OC)c3)cc2)nnc1-c1ccc(OC)cc1	6.53% (active)

system: MOLT-4 leukemia; assay: as above; settings: 10 µM unless noted

SMILES	growth
CC12CCC3C(CCC4CC(O)CCC43C)C1C/C(=C/O)C(=O)O2 (centres undefined)	101% (inactive)
O=C1/C(=C/c2cccc3cnccc23)Cc2cc(F)ccc21	82.1% (inactive)
CCc1c(C)c2cc(-n3c(-c4ccc(OC)cc4)csc3=N)c(O)c(C)c2oc1=O	6.48% (active)
NC(CCCC(N)C(=O)c1ccccc1)C(=O)O (centres undefined)	94.5% (inactive)
COc1ccc(-c2nnc(SCC(=O)N3CCN(c4cc5c(cc4F)c(=O)c(C(=O)O)cn5C4CC4)CC3)o2)cc1OC	77.4% (inactive)
CNCCCOc1c(Br)cc(CCNC(=O)/C(Cc2cc(Br)c(OC)c(Br)c2)=N/O)cc1Br	-17.4% (active)
COc1ccc(-c2nnc(SCC(=O)Nc3ccc(C(=O)/C=C/c4ccc(OC)c(OC)c4)cc3)o2)cc1	68.1% (inactive)
O=C1OC(N(Cc2ccc(Cl)cc2)c2ccccc2)c2ccccc21 (centres undefined)	81.9% (inactive)
O=C(NNC(=O)c1ccc([N+](=O)[O-])cc1)c1ccc([N+](=O)[O-])cc1	100% (inactive)
CCOC(=O)C1=C(N)Oc2cc(OC)ccc2C1c1ccc(F)c(F)c1 (centres undefined)	28.6% (inactive)
Cc1c(Cl)ccc2c(C(=O)Cl)cc(-c3ccccc3)nc12	96.2% (inactive)
CCCCCCCCCCCCCCCC(=O)NS(=O)(=O)OC[C@H]1O[C@@H](n2cnc3c(N)ncnc32)[C@H](O)[C@@H]1O	-4.18% (active)
COc1ccc(-c2nnc(NC(=O)CN3CCN(c4cc5c(cc4F)c(=O)c(C(=O)O)cn5C4CC4)CC3)s2)cc1OC	93% (inactive)
O=S(=O)(CCN1CCOCC1)Nc1cc(-c2ccc3ncnc(Nc4ccc(F)c(Cl)c4)c3c2)cnc1Cl	-8.59% (active)
C[C@]12O[C@H]1[C@H](O)c1c(cc(O)c3c1C(=O)c1cccc(O)c1-3)C2=O	86.6% (inactive)
COc1ccc2c(c1)O/C(=C/c1ccc(OCC(=O)Nc3ccc(S(N)(=O)=O)cc3)cc1)C2=O	88.3% (inactive)
CC(C)CNCC(O)COc1ccc(C(C)(C)c2ccc(OCC(O)CNCC(C)C)cc2)cc1 (centres undefined)	-35.8% (active)
Cc1cc(-c2ccccc2)nc2ccccc12	91.5% (inactive)
O=C(O)c1ccc(-c2nn(-c3ccc(C(=O)O)cc3)cc2/C=N/Nc2c(F)c(F)cc(F)c2F)cc1	92.8% (inactive)
CCN(CC)CCNCC(O)Cc1ccc(OC)cc1 (centres undefined)	73.4% (inactive)
O=C(Nc1cccc(-n2ccc3c(NC(=O)c4ccccc4)nccc32)c1)c1cc(N2CCOCC2)cc(C(F)(F)F)c1	0.605% (active)
Nn1c(CN2CCN(c3cc4c(cc3F)c(=O)c(C(=O)O)cn4C3CC3)CC2)n[nH]c1=S	103% (inactive)
CCOC(=O)c1[nH]c(-c2ccc(Cl)cc2)cc1-c1cccnc1	11.7% (inactive)
O=c1c2ccccc2[nH]n1Cc1ccc2c(c1)OCO2	97.4% (inactive)
Cc1ncc(CO)c(C(=O)O)c1O	82.5% (inactive)
CCN(CC)CCN1C(=O)c2c(c3c4ccccc4[nH]c3c3[nH]c4ccccc4c23)C1=O	34.8% (inactive)
